Screens: PubChem BioAssay, National Center for Advancing Translational Sciences (NCATS)
Sampled rows, rich in hits. Any-hit rate of the full collection: about 7.4%.
Luc counter: counter-screen: inhibitors of Kinase-Glo firefly luciferase. Potency, µM (doses to about 38.3 µM), for the others: at the top dose activity change, negative = inhibition, hits mostly inhibitors. Kinase-Glo luciferase, ATP luminescence, 8 min. Q27757. 200,000 compounds, 0.28% hits; also: % is scaled to controls: 0 for no effect and ±100 for the full control effect; nearly all actives have a fitted effect of over 60% in size
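Inhibition of Kinase-Glo luciferase light generation was assessed at 10 uM ATP in pH 7.2 imidazole buffer, with luminescence measured after eight minutes at ambient temperature.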
FLuc modulator: firefly luciferase modulation, counter-screen for miR-21 project; Potency, µM (doses to about 57.5 µM), inactives show at the top dose activity change, negative = inhibition, usual class: inhibitors; AID 588342; purified FLuc, Km substrates, luminescence inhibition; 360,000 compounds, 6.9% hits;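 also: plate controls were vehicle for no effect and reference inhibitor for full effect; nearly all actives have a fitted effect of over 55% in size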
Target sequence (P08659 whole entry, looked up): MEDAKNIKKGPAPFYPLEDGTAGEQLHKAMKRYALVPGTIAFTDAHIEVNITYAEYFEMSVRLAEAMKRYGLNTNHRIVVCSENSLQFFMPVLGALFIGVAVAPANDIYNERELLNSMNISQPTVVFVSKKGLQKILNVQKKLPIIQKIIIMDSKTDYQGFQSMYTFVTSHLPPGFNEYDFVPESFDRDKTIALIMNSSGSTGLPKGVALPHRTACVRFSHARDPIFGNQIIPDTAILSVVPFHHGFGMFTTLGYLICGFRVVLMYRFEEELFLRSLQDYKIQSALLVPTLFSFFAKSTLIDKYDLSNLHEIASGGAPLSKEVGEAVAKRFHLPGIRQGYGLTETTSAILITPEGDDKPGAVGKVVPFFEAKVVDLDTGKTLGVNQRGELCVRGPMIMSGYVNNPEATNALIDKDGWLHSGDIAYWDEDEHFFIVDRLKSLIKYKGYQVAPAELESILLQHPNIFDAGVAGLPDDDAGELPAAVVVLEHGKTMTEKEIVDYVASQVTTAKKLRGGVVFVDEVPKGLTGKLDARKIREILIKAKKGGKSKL
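Purified P. pyralis luciferase, 10 nM final, with Km-level 10 uM D-luciferin and 10 uM ATP in 50 mM Tris acetate pH 7.5, 10 mM Mg acetate, 0.01% Tween-20, 0.05% BSA; 6-point qHTS titration about 60 µM downward; luminescence read.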
SMN2 splice enh: increases expression of the SMN2 splice variant; HEK293 SMN2-luciferase splicing reporter, luminescence, 30-36 h; Potency, µM (series often up to 46.1 µM), inactives show at the top dose activity change, positive = activation, usual class: activators; 210,000 compounds, 2.8% hits; AID 1458; also: % of control where 0% means no effect; nearly all actives have a fitted effect of over 55% in size
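qHTS luciferase splicing reporter: luminescence rises when SMN2 exon 7 is included in transfected HEK293 cells. Compound exposure lasted 30-36 h at 37C, with 4.5 mM final sodium butyrate as control, followed by a ONE-Glo read.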
NPC1 prom act: activators of NPC1 promoter; Huh7 NPC1 promoter luciferase reporter, 24 h; Potency, µM (series often up to 9.22 µM), inactives show at the top dose activation, most hits filed as activators; 320,000 compounds, 2.4% hits; AID 485313; also: % of control where 0% means no effect; nearly all actives have a fitted effect of over 60% in size
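Luminescence from an NPC1 promoter-driven luciferase reporter in stably transfected Huh7 cells was measured after 24 h compound treatment at 37 °C, followed by 10 min ambient incubation with luciferase detection reagent.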
ELG1 genotox: genotoxicity induction in ELG1-luciferase HEK293T cells; HEK293T ELG1-luciferase reporter, luminescence, 16 h; Potency, µM (titrated, usually from 46 µM), for the others: at the highest dose activity change, positive = activation, hits mostly activators; 330,000 compounds, 1.3% hits; AID 504466; also: % of control where 0% means no effect; nearly all actives have a fitted effect of over 60% in size
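Step 1: seed 2,000 HEK293T ELG1-luciferase cells per well. Step 2: add compound or DMSO, incubate 16 hr at 37 °C. Step 3: ONE-Glo, 30 min at room temperature, read luminescence.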
Rab9 prom act: activates the Rab9 promoter. Huh7 Rab9 promoter-luciferase reporter, luminescence, 24 h. Potency, µM (top dose mostly 9.22 µM), for inactives: at the top dose activation, negative = inhibition, actives largely listed as activators. 320,000 compounds, 2.8% hits. AID 485297; also: % of control where 0% means no effect; nearly all actives have a fitted effect of over 60% in size
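Luminescence from Amplite-detected luciferase (10 minutes, ambient) reports Rab9 promoter activation. Before that, stable Rab9-luciferase Huh7 cells (1500/well, reduced-serum OP-MEM I plus 10% FBS) were exposed to compound for 24 hours at 37C.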
Numbers without * were called inactive; ? = inconclusive; nt = no result shown; [ ] = another dose, or the depositor's remark. Calls follow the shape of the dose curve; as a rule, active = well fitted curve in the direction sought with a large enough effect; inconclusive = small, poorly fitted or top-dose-only effect, or another doubt; inactive = no such curve, though single readings can be large; an effect the other way counts as inactive or inconclusive. Potency is read from the fitted curve at half-maximal effect.

SMILES	Luc counter	FLuc modulator	SMN2 splice enh	NPC1 prom act	ELG1 genotox	Rab9 prom act
O=C(O)CCCC(=O)Nc1ccc2c(c1)oc1ccccc12	nt	15µM*	nt	1%	-2%	2%
COc1ccc2oc3ccc(OC)cc3c(=O)c2c1	-9%	3µM*	?	3.2µM*	?	2.8µM*
COc1ccc(S(=O)(=O)N(CCO)c2ccccc2CN(C)CC=Cc2ccc(Cl)cc2)cc1	3%[39.9 µM]	nt	nt	nt	nt	nt
Brc1ccc(CNc2ccc3ncccc3c2)cc1	nt	11µM*	nt	?	?	27%
Cc1ccc(-c2cc(-c3ccccc3C)[nH]n2)c(O)c1	-5%	11µM*	-41%	4µM*	?	3.5µM*
CC(=O)Nc1ccc(-c2csc(Nc3ccccn3)n2)cc1	nt	?	nt	0.5µM*	?	0.45µM*
Cc1ccc(NC(=O)c2snc3c(=O)[nH]cnc23)cc1C	4%	-18%	-10%	0%	5%	-5%
COc1cccc(NC(=O)Nc2nnc(N3C(C)CCCC3C)s2)c1 (configuration not stated)	nt	21µM*	nt	29%	-5%	23%
CC(C)c1ccc(-c2noc(SCC(=O)N3CCN(c4ccccc4F)CC3)n2)cc1	nt	2.4µM*	nt	nt	nt	nt
COc1ccc(-c2c(C)c3ccc(O)c(CN4CCC(C)CC4)c3oc2=O)cc1OC	nt	2%	nt	nt	nt	nt
N#CCCCC#Cc1ccc2c(c1)COc1c3ccccc3nn1-2	nt	0.19µM*	nt	0.71µM*	?	0.1µM*
CC(C)CO[C@H](c1ccc2c(c1)OCO2)[C@H](C)Br	-5%[7.66 µM]	nt	-7%[9.22 µM]	nt	nt	nt
CC(C)Oc1ccc(C(=O)NC2CCCCC2)cc1	-4%	11µM*	?	2.8µM*	18µM*	4µM*
O=C(CCNC(=O)c1ccco1)Nc1nc2ccccc2s1	nt	?	nt	26%	9%	?
O=C(O)[C@H]1CCCC[C@H]1C(=O)Nc1ccc(Nc2ccccc2)cc1	-4%	?	8%	1%	2%	0%
COc1ccccc1C(=O)Nc1ccncc1	nt	6%	nt	-1%	0%	-4%
Cc1cc(OCc2cc(C(=O)N(C)Cc3ccccn3)no2)cc(C)c1Cl	nt	12µM*	nt	4µM*	?	4µM*
CC(C)c1cnc2c(c1SCc1ccc([N+](=O)[O-])cc1)c(=O)n(C)c(=O)n2C	nt	1%	nt	nt	nt	nt
Cc1ccc(SCC(=O)Nc2ccc(N3CCN(C)CC3)c(F)c2)c(C)c1	0%	12µM*	-15%	12%	3%	4%
Cc1cc(C)cc(OCC(=O)Nc2cccc(S(=O)(=O)NC3=NCCC3)c2)c1	nt	-12%	nt	-16%	-2%	-1%
CC1Cc2ccccc2N1C(=O)CSc1nncn1C (configuration not stated)	3%	-1%	16%	-2%	1%	6%
COCCCNC(=O)CN1C(=O)c2c(c3ccccc3n2C)C1c1ccc(OC)cc1 (configuration not stated)	nt	3%	nt	nt	nt	nt
CC(C)CCN1C(=O)c2ccc(C(=O)Nc3ccc(O)cc3C(=O)O)cc2C1=O	nt	19µM*	nt	1%	-1%	2%
O=C(O)Cc1ccc(NC(=O)c2ccc3c(c2)C(=O)N(CC2CCCO2)C3=O)cc1 (configuration not stated)	nt	-1%	nt	10%	15%	-4%
Cc1ccc(OCC(=O)N/N=C\c2cccs2)c([N+](=O)[O-])c1	4%	12µM*	2%	14%	9%	19%
SMILES	Luc counter	FLuc modulator	SMN2 splice enh	NPC1 prom act	ELG1 genotox	Rab9 prom act
CC(=O)Nc1nnc(SCc2ccc(C(=O)Nc3ccccc3F)cc2)s1	-9%	4%	-17%	-5%	9%	14%
CCc1ccc(NC(=S)NCc2cccnc2)cc1	nt	-14%	nt	-1%	-1%	11%
CC(=O)Nc1c(C)nn(-c2ccccc2)c1N1CCC(C(=O)NCc2ccc(F)cc2)CC1	nt	2%	nt	nt	nt	nt
O=[N+]([O-])c1ccccc1Nc1nc(-c2cccnc2)cs1	nt	11µM*	nt	?	?	28%
COc1ccc(O)c(C(=O)c2cc(C#N)c(=O)n(-c3ccc(Cl)cc3)c2)c1	nt	-18%	nt	-4%	-4%	1%
O=C(NCCc1cccs1)C1CC(c2ccccc2[N+](=O)[O-])=NO1 (configuration not stated)	0%	15µM*	24%	?	15%	?
O=C(NCC(c1ccco1)S(=O)(=O)c1ccc(Cl)cc1)c1ccccc1F (configuration not stated)	nt	-4%	nt	nt	nt	nt
Cc1ccc(C(=O)Nc2ccc(C(=O)O)cc2NC(=O)c2ccc(C)cc2)cc1	nt	21µM*	nt	?	?	22%
Cc1ccc(NC(=O)C2C3CCCCC32)cc1[N+](=O)[O-] (configuration not stated)	nt	12µM*	nt	?	?	?
COc1cc(C(=O)Oc2ccc(/C=N/NC(=O)c3ccncc3)cc2)cc(OC)c1OC	nt	5%	nt	-15%	-3%	-1%
COc1ccc(NC(=O)c2oc3ccc(S(=O)(=O)N4CCC5(CC4)OCCO5)cc3c2C)cc1Cl	nt	-9%	nt	nt	nt	nt
COc1ccc(C(=O)C2CCCN(C3Cc4ccccc4C3)C2)c(OC)c1 (configuration not stated)	-2%	27µM*	nt	30%	24%	?
CNC(CC(=O)O)C(=O)O (configuration not stated)	2%	nt	-4%	nt	nt	nt
CCn1c(CN2CCCCC2)nc2cc(NC(=O)COc3ccc(C(C)(C)C)cc3)ccc21	nt	0%	nt	nt	nt	nt
COc1ccc(C(=O)Nc2cccc(N(C)S(C)(=O)=O)c2)cc1OC	-11%	17µM*	13µM*	?	16µM*	?
COc1ccc(CC(=O)NNc2ncnc3c2cnn3-c2ccc(C)cc2)cc1	nt	4%	nt	-1%	5%	-2%
Cc1nn2c(C)c(C(=O)NC(C)(C)C)cnc2c1-c1ccc(F)cc1	nt	-13%	nt	nt	nt	nt
Cc1nc(Nc2ccccc2)sc1C(=O)c1ccccc1	nt	21µM*	nt	?	13%	3.5µM*
O=C(Nc1ccc2nc(-c3ccccc3)oc2c1)c1ccco1	1%	21µM*	?	?	?	3.2µM*
CCN(CC)c1ccc(NC(=S)NC(=O)c2ccco2)cc1	1%	15µM*	7.9µM*	?	?	1.6µM*
CCOc1cc(/C=C/c2ccc3cccc([N+](=O)[O-])c3n2)ccc1O	-3%	?	9%	-3%	0%	-1%
O=C(c1ccc(Br)cc1)c1cn[nH]c1-c1ccccc1O	nt	-16%	nt	-3%	0%	9%
COc1cc(NC(=O)C(C)C)ccc1NC(=O)c1cc2ccccc2o1	nt	7.6µM*	nt	2.2µM*	?	3.2µM*
CCCC(=O)Nc1nc2ccc(NC(=O)c3ccc(Br)o3)cc2s1	4%	-2%	?	11%	-7%	9%
